# Inconclusive results are not listed. A call without a number means that no potency is given here. Where a structure was tested more than once in an assay, its records may differ in their call. Activity calls are given as the source filed them. Calls come from the whole dose curve; as a rule, active = well fitted cell-killing curve with a large enough effect in the repeat runs; inconclusive = weak or mixed curves, or effect the other way; inactive = flat fitted curve, though single readings scatter.
# Test: qHTS RealTime-Glo MT Cell Viability Assay in HEK293 cells - 32 hour (AID 1224868); note: nearly all actives have a fitted effect of over 50% in size
# Conditions: RealTime-Glo luminescence; series mostly up to 76.8 µM
# Excerpt: National Center for Advancing Translational Sciences [NCATS]
# NIH Chemical Genomics Center [NCGC]
# U.S. Environmental Protection Agency [EPA]
# National Institutes of Environmental Health Sciences [NIEHS]
# National Toxicology Program [NTP]
# U.S. Food and Drug Administration [FDA]
# Measure of cell viability is critical in the cell-base assay. Analysis of cell viability is necessary for the characterization of cell responses to cytotoxic drugs and environmental stress. A RealTime-Glo MT Cell Viability Assay to monitor cell viability in real time of continues cell culture during 40 hours of compound treatment was used to screen Tox21 10K library compounds in Hek293 cells. The RealTime-Glo MT Cell Viability Assay is a nonlytic, homogeneous, bioluminescent method to measure cell viability in real time using a simple, plate-based method. The assay involves adding NanoLuc luciferase and a cell-permeant prosubstrate to cells in culture. Viable cells reduce the proprietary prosubstrate to generate a substrate for NanoLuc luciferase. This substrate diffuses from cells into the surrounding culture medium, where it is rapidly used by the NanoLuc Enzyme to produce a luminescent signal. The signal correlates with the number of viable cells, making the assay well suited for cytotoxicity studies.
# Tox21 Assay Protocol Summary:
# The mixture of Hek293 cell suspension and reagents were dispensed at 600cells/6 ul/well in 1536-well tissue culture treated black solid bottom plates using a Multidrop dispenser. After the assay plates were incubated at a 37 C/5% CO2 incubator for 5 hours, 23 nL of compounds dissolved in DMSO, positive and negative controls was transferred to the assay plate by a pintool work station. The plates were incubated at 37 C for 40 hours. The luminescence intensity were measured at 0h, 8h, 16h, 24h, 32h and 40h time points using ViewLux plate reader during compound treatment.
# Potency is the fitted concentration of half-maximal effect.
row,Compound,Potency
1,CC(NC(C)(C)C)C(=O)c1cccc(Cl)c1 (stereo not given),inactive
2,CN(N=O)c1ccccc1,inactive
3,CCc1cccc(C)c1N(C(=O)CCl)C(C)COC (stereo not given),inactive
4,NCCc1ccc(O)cc1,inactive
5,CN1C(=O)CN=C(c2ccccc2)c2cc(Cl)ccc21,inactive
6,CCCCCOC(=O)c1ccccc1C(=O)OCCCCC,inactive
7,CC(C#N)CCC#N (stereo not given),inactive
8,COc1ccc2c3c1O[C@H]1[C@@H](O)C=C[C@H]4[C@@H](C2)N(C)CC[C@@]341,43 µM (active) and inactive
9,CN=C=S,inactive
10,CC(Oc1ccc(Cl)cc1Cl)C(=O)O (stereo not given),inactive
11,CC(Br)C(=O)O (stereo not given),inactive
12,CCOP(=S)(OCC)SCCSCC,inactive
13,CC1OC(C)OC(C)O1 (stereo not given),inactive
14,CCC(C)(CC)c1cc(NC(=O)c2c(OC)cccc2OC)on1,inactive
15,CCOP(OCC)OCC,inactive
16,O=[N+]([O-])c1ccc([As](=O)(O)O)cc1,inactive
17,C=CCO,inactive
18,Cc1[nH]c(=O)n(C(C)(C)C)c(=O)c1Cl,inactive
19,O=c1[nH]c(=O)[nH]c(=O)[nH]1,inactive
20,O=c1ccc(=O)[nH][nH]1,inactive

row,Compound,Potency
1,CN(C)[C@@H]1C(=O)C(C(N)=O)=C(O)[C@@]2(O)C(=O)C3=C(O)c4c(O)cccc4[C@@](C)(O)[C@H]3C[C@@H]12,inactive
2,CC(C)C1(C)N=C(c2nc3ccccc3cc2C(=O)O)NC1=O (stereo not given),inactive
3,CC(=O)C=C(C)C,inactive
4,O=C(O)c1ccccn1,inactive
5,O=NN1CCCC1,inactive
6,CCN(CC)CCO,inactive
7,COC(=O)c1ccccc1C(=O)OC,inactive
8,c1cc2c3c(cccc3c1)CC2,inactive
9,O=C1CCCN1,inactive
10,ClCc1cccnc1,inactive
11,Cc1cc(-c2cc(C)c(N)c(C)c2)cc(C)c1N,inactive
12,Cn1cc(-c2ccccc2)c(=O)c(-c2cccc(C(F)(F)F)c2)c1,inactive
13,CC(C)(C)OOC(=O)c1ccccc1,inactive
14,NCC(O)c1ccc(O)cc1 (stereo not given),inactive
15,Cc1ccc(N)cc1Cl,inactive
16,Nc1ccccc1C(=O)O,inactive
17,Clc1ccc(Cl)cc1,inactive
18,O=c1[nH]c2ccccc2c(=O)o1,inactive
19,C#CC(C)(C)NC(=O)c1cc(Cl)cc(Cl)c1,inactive
20,Cc1ccccc1O,inactive
